Bioassay records from PubChem BioAssay.
IL1B secr inh: inhibitors of inflammasome signaling (IL-1 beta secretion). THP-1 LPS/ATP IL-1B secretion, AlphaLISA, 16 h; active compounds read low. activity change, % at 57.5 µM. hit rate 4.7% among 360,000; in the data active = activity change below about -50%; inconclusive = mostly about -30% to -49%
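Secreted IL-1B measured by AlphaLISA bead assay after 16 h compound exposure of THP-1 cells; compounds (final up to 57.5 uM) added 1 h before LPS (250 ng/mL) and ATP (1.25 mM) stimulation; lower signal means less secretion.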
MCF10A rereplic: induces DNA re-replication in MCF 10a normal breast cells; MCF 10A DNA re-replication, Hoechst nuclear intensity, 48 h; Potency, µM (highest dose often 46.1 µM), actives largely listed as activators; hit rate 2.9% among 350,000; AID 624296; also: nearly all actives have a fitted effect of over 50% in size
KB-3-1 cytotox: KB-3-1 parental cell cytotoxicity. Potency, µM (highest dose often 46.1 µM), hits mostly cytotoxic. KB-3-1 viability, CellTiter-Glo ATP luminescence, 72 h. hit rate 1.4% among 400,000; also: nearly all actives have a fitted effect of over 60% in size
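Cells are dispensed, compounds pinned in, plates held at 37 °C for 72 h, then CellTiter-Glo is added and luminescence read after 10 minutes. Cell line: parental KB-3-1 in phenol-red-free DMEM, 10% FBS.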
KB-V1 MDR tox: KB-V1 MDR subline cytotoxicity | KB-V1 MDR cells viability, CellTiter-Glo, 72 h | Potency, µM (top dose mostly 46.1 µM), hits mostly cytotoxic | hit rate 3.4% among 400,000 | AID 1347076; also: nearly all actives have a fitted effect of over 60% in size
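Cytotoxicity via CellTiter-Glo luminescence after 72 h compound exposure at 37 degrees C. Cells: drug-selected KB-V1 line, DMEM phenol-red free plus 10% FBS. Compounds tested at multiple concentrations; normalized data fitted to concentration-effect curves.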
SW480 rereplic: induces DNA re-replication in SW480 colon adenocarcinoma cells; SW480 DNA re-replication, Hoechst DNA content imaging, 48 h; Potency, µM (top dose mostly 46.1 µM), hits mostly activators; hit rate 1.8% among 340,000; also: nearly all actives have a fitted effect of over 55% in size
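DNA re-replication was detected as more nuclei of elevated Hoechst intensity after 48 hr exposure to compound (23 nL pinned per well of 250 cells).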
A number is an active result; i = inactive; ? = inconclusive; nt = no result given; [ ] = dose if it differs, or a comment. Shown are actives, neighbours in structure and some others; about 9.9% of the full set was active somewhere. Unless noted, calls follow the shape of the dose curve; as a rule, active = well fitted curve in the direction sought with a large enough effect; inconclusive = small, poorly fitted or top-dose-only effect, or another doubt; inactive = no such curve, though single readings can be large; an effect the other way counts as inactive or inconclusive.

SMILES	IL1B secr inh	MCF10A rereplic	KB-3-1 cytotox	KB-V1 MDR tox	SW480 rereplic
O=c1c2ccccc2nc2n1CCN2Cc1ccc(Cl)cc1	-78.0	i	16.4µM	4.61µM	i
COC(=O)CSc1nc2ccccc2nc1SCC(=O)OC	i	23µM	i	i	18µM
CC1CCN(c2ccccc2NC(=O)c2ccc([N+](=O)[O-])o2)CC1	i	i	i	i	i
Cc1c(/C=C/C(=O)c2ccccc2O)cnn1C	i	i	i	i	i
Cc1ccc(/C=C2\SC(=S)N(CCCC(=O)N3CCOCC3)C2=O)cc1	-66.4	?	?	i	?
Cc1ccccc1NC(=O)/C=C1\SC(=O)NC1=O	i	23.1µM	i	?	?
Cc1cc(SCC(=O)N(C)CC(=O)Nc2ccc(F)cc2)nc2ccccc12	i	i	i	5.2µM	i
Cc1ccc(OCCCCNC2CCCC(C)C2C)c(C)c1 (stereo not given)	-95	?	23µM	21µM	?
COC(=O)c1c(NC(=O)COC(=O)c2ccc(O)cc2)sc2c1CCCCC2	-79.5	13µM	i	i	?
CCCCNC(=O)O[C@@H]1C[C@H]2CCCC(=O)N3CC[C@@H](C1)[C@@H]23	i	i	i	?	i
COc1cc(C#N)ccc1OCC(=O)Nc1ccc(C)c(S(=O)(=O)N2CCOCC2)c1	i	i	i	8.2µM	i
COCCn1c(SCC(=O)N2CCCCC2)nc2ccccc2c1=O	i	i	i	4.1µM	i
O=S(=O)(Nc1cc(Sc2ncn[nH]2)c(O)c2ccccc12)c1ccccc1	-95	1µM	i	i	10µM
Cc1ccc2nc(/N=C(\N)NC(=O)NC3CCCCC3)nc(C)c2c1	-55.4	?	?	?	?
CC1(C(=O)NCc2ccc(F)c(F)c2)Cc2c(-c3cccc(C(N)=O)c3)ccnc2O1 (stereo not given)	i	nt	?	i	nt
O=C(COC(=O)C1Cc2ccccc2CN1C(=O)c1ccccc1Cl)Nc1ccc(N2CCOCC2)cc1 (stereo not given)	i	i	i	15µM	i
COc1ccc(C(=O)Nc2ccc(Cl)cn2)cc1Cl	?	18µM	i	i	?
COc1cccc(C(=O)Nc2c(C(=O)Nc3ccc(F)cc3)oc3ccccc23)c1OC	nt	nt	i	i	nt
S=c1[nH]nc(C2CC2c2ccc(Cl)cc2)n1-c1ccc(Cl)cc1 (stereo not given)	-102	?	i	i	?
CN(C)c1ncc(S(=O)(=O)c2ccccc2)c(-c2ccccc2Cl)n1	i	i	i	18µM	i
CCc1ccc(-c2cn3nc(C)c(C)nc3n2)cc1	i	?	i	18.4µM	i
COc1cc(CN(C(=O)COc2ccccc2Cl)c2ccccn2)cc(OC)c1OC	nt	nt	i	i	nt
O=C(/C=C/c1cccc(Cl)c1)Nn1c(-c2cccs2)nc2ccccc2c1=O	-55	?	i	i	i
CCc1c(-c2ccccc2)nc2sc3c(c2c1N)CCCC3	-84	i	?	?	i[9.22 µM]
Cc1nc(C)c(-c2csc(Nc3cccnc3)n2)s1	i	i	i	3.3µM	i
SMILES	IL1B secr inh	MCF10A rereplic	KB-3-1 cytotox	KB-V1 MDR tox	SW480 rereplic
CCn1c(CN2CCN(C)CC2)nc2cc(NC(=O)c3cc(OC)c(OC)c(OC)c3)ccc21	nt	nt	i	i	nt
Cc1cccc(N2CCN(C(=O)c3ccc4ncsc4c3)CC2)c1C	i	9.2µM	4.6µM	?	10µM
Cc1ccc(S(=O)(=O)Cc2ccc(C(=O)N3CCN(c4cccc(Cl)c4)CC3)o2)cc1	nt	nt	?	5.8µM	nt
Cc1cccc(NC2=NC3(CCCCC3)N=C(N)N2)c1C	i	i	i	i	i
Cc1ccc(CNC(=O)CSc2nc3ccsc3c(=O)n2NC(=O)c2ccccc2)cc1	i	i	i	i	i
Cc1ccc(OCC(=O)Nc2ccc3c(c2)nc2n3CCOC2)cc1	i	i	i	i	i
Clc1ccccc1Cn1c(/C=C/c2ccco2)nc2ccccc21	?	18.4µM	?	13µM	nt
COc1ccccc1CNC(=O)c1cc(S(=O)(=O)N2CCCCCC2)cn1C	nt	nt	i	i	nt
Cc1ccc(-c2nnc(-c3ccccc3)c(-c3ccccc3)n2)cc1	i	i	i	18.4µM	i
CCOC(=O)C1=C(C(F)(F)F)Nc2ncnn2C1c1ccc(OC)c(OC)c1OC (stereo not given)	i	?	i	i	i
Cc1ccccc1Cn1nc(C)c(NC(=O)c2sc3ccccc3c2Cl)c1C	i	?	?	13µM	i
Cc1ccc(C)c(S(=O)(=O)Nc2ccc3cn[nH]c3c2)c1	i	i	i	i	i
CCOCCCNCC(=O)NC1(C)C2CCC(C2)C1(C)C (stereo not given)	i	i	i	i	i
C/C(=N\Nc1ccccn1)c1ccc(S(=O)(=O)NCc2ccco2)cc1	i	i	i	?	i
O=C(Nc1ccc2c(c1)OCCO2)C(=O)c1c[nH]c2ccccc12	?	9.2µM	3.66µM	i	4.61µM
CC(=O)NC(c1ccc(C(C)C)cc1)c1c(O)ccc2ccccc12 (stereo not given)	-74.9	18.4µM	i	i	?
C=C(c1ccc2nc(NC(=O)OC)[nH]c2c1)c1cccs1	i	0.58µM	?	0.65µM	0.73µM
C[C@]12C=CC(=O)C=C1CC[C@@H]1[C@@H]2[C@@H](O)C[C@@]2(C)[C@H]1CC[C@]2(O)C(=O)COC(=O)CCC(=O)NCCc1ccc(O)cc1	-56.3	i	i	i	i
O=C1CC(C(=O)N2CCN(Cc3ccccc3)CC2)CN1Cc1ccccc1 (stereo not given)	i	i	i	i	i
O=C(COc1ccccc1Br)N1CCN(c2ccccc2)CC1	i	i	i	18µM	i
O=C(CCN1C(=O)/C(=C/c2ccccc2)SC1=S)N1CCCCCC1	-100.8	?	?	?	?
Cc1cccc(NC(=O)COc2cccc3c2CCN(Cc2ccccc2)C3=O)c1C	?	i	i	9.2µM	i
COc1ccc(C(=O)CSc2nnc(NC(=O)C3CC(=O)N(c4ccccc4)C3)s2)cc1 (stereo not given)	i	i	i	i	2.91µM
Cc1ccc(S(=O)(=O)CS(=O)(=O)c2ccc(C)cc2)cc1	i	i	i	?	i
Cc1cc2occ(CC(=O)N(C)CC(=O)Nc3ccccc3Cl)c2cc1C	i	i	i	?	i
SMILES	IL1B secr inh	MCF10A rereplic	KB-3-1 cytotox	KB-V1 MDR tox	SW480 rereplic
O=c1c2ccccc2nc(-c2ccccc2)n1CCN1CCOCC1	i	i	i	i	i
O=C(COC(=O)/C=C/c1ccc([N+](=O)[O-])cc1)NCC1CCCCC1	i	i	i	i	i
CC(=O)N1N=C(c2ccc(NS(=O)(=O)c3ccccc3)cc2)CC1c1ccco1 (stereo not given)	i	?	?	i	12µM
CC(=O)/C=C1/C(=O)Nc2ccccc21	i	?	?	i	i
COc1ccc(N/C=C(\C#N)S(=O)(=O)c2ccc(Cl)cc2)c(OC)c1	i	i	i	i	i
CCCCC12CN3CC(C)(CN(C1)C3c1ccc(OCc3ccccc3)cc1)C2=O (stereo not given)	nt	nt	i	i	nt
CC(C)OP(=O)(Nc1cccc2ccccc12)OC(C)C	i	i	i	i	i
Cc1ccc(C2CC(=O)c3cnc(N4CCc5ccccc5C4)nc3C2)cc1 (stereo not given)	i	i	i	23.1µM	i
Cc1cc(SCC(=O)Nc2cccc(S(=O)(=O)NC3=NCCCCC3)c2)c(C)cc1Br	-63.8	?	i	i	i
Fc1cccc(C[n+]2csc3ccccc32)c1	-118	i	i	i	i
CCCS(=O)(=O)NC(=O)C1(C)CCCN(C(=O)c2ccccc2F)C1 (stereo not given)	-70.6	nt	i	i	nt
O=C(CSc1nc2ccccc2nc1SCC(=O)N1CCOCC1)N1CCOCC1	i	i	i	?	i
